Results filed as inconclusive are left out. Calls of active or inactive are those of the source. How the source made its calls: active means hit-call score of the fitted dose curve at least 0.9, where 1 is the maximum; inconclusive means response in the unintended direction; inactive means score below 0.9. Peptide text beside a SMILES is read from it.
target: Estrogen receptor (Homo sapiens) (UniProt P03372); assay: OT_ER_ERaERa_0480: Odyssey Thera (OT) 8-hour HEK293T Protein-Complementation Assay for Estrogen Receptor-alpha/-alpha Homodimer (AID 2283351);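 further: rise in fluorescence from reassembled reporter fragments on ERα LBD homodimer in nucleus or whole cell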
Summary of the method: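 Measures ERα LBD (aa 310-547) homodimer complementation in stably transfected HEK293T at 8 h post-dose, with fluorescence intensity quantified on a laser scanning cytometer relative to DMSO controls.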

Estrogen receptor (Homo sapiens), sequence (P03372 whole entry, looked up, the tested form may be a part): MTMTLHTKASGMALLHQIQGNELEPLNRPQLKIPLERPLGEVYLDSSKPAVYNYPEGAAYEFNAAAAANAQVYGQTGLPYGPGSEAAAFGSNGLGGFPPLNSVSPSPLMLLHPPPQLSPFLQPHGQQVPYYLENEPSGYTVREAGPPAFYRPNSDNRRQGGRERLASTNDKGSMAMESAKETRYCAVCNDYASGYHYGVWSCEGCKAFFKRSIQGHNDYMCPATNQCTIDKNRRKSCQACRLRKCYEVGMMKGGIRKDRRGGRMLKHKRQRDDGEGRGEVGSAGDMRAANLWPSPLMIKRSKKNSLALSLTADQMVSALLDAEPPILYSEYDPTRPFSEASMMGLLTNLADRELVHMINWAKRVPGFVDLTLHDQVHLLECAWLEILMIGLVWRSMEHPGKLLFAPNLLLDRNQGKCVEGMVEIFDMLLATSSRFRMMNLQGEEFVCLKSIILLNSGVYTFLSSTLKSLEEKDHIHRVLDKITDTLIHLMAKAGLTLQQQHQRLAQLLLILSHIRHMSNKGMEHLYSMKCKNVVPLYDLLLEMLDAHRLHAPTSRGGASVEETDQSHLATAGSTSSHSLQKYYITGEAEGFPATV

SMILES | outcome | AC50
CC1(C)[C@@H]2CC[C@@]1(C)C(=O)C2 | inactive | 
CC(=O)/C=C/C1C(C)=CCCC1(C)C (stereo not drawn) | inactive | 
C=C[C@@]1(C)CC(=O)[C@]2(O)[C@@]3(C)[C@@H](O)CCC(C)(C)[C@@H]3[C@H](O)[C@H](OC(C)=O)[C@@]2(C)O1 | inactive | 
O=C(OCCc1ccccc1)c1ccccc1 | inactive | 
CCCCCCCCCCCCCC(=O)OC(C)C | inactive | 
CCCCNC(=S)NCCCC | inactive | 
CCCCCCCCCC(C)=O |  | 68.5 µM (active)
Cc1ccc(C)c(OCCCC(C)(C)C(=O)O)c1 | inactive | 
CC(C)(C)N | inactive | 
CCCCCCC=O | inactive | 
O=C(O)CCC(=O)O | inactive | 
CCCCCCCCC(CO)CCCCCC (stereo not drawn) | inactive | 
CC(C)=CCCC(C)=CC#N | inactive | 
CC(=O)OC1CCCCC1C(C)(C)C (stereo not drawn) | inactive | 
CCC(C)(O)CCCC(C)C (stereo not drawn) | inactive | 
O=C(O)/C=C/c1ccccc1 | inactive | 
O=C(O)c1ccc2c(c1)C(=O)OC2=O | inactive | 
CCCCOCCOC(=O)COc1ccc(Cl)cc1Cl | inactive | 
C[Si]1(C)O[Si](C)(C)O[Si](C)(C)O[Si](C)(C)O[Si](C)(C)O1 | inactive | 
C=CCOC(=O)c1ccc(C(=O)OCC=C)c(C(=O)OCC=C)c1 | inactive | 

SMILES | outcome | AC50
COc1ccc(C(=O)c2ccccc2)c(O)c1 |  | 58.4 µM (active)
Fc1ccc(Br)cc1 | inactive | 
O=C(Oc1ccccc1)c1ccccc1O | inactive | 
CC(=O)OCc1ccccc1 | inactive | 
COc1cc(O)c(C(=O)c2ccccc2)cc1S(=O)(=O)O | inactive | 
C=C[Si](OCCOC)(OCCOC)OCCOC | inactive | 
COC(=O)[C@H](Cc1ccccc1)NC(=O)[C@@H](N)CC(=O)O (H-Asp-Phe-OMe) | inactive | 
Cc1c(C(=O)c2c[nH]n(C)c2=O)ccc(S(C)(=O)=O)c1C1=NOCC1 | inactive | 
N#Cc1ccc(C(c2ccc(C#N)cc2)n2cncn2)cc1 | inactive | 
CCC1COC(=O)O1 (stereo not drawn) | inactive | 
CC12CCC(CC1)C(C)(C)O2 | inactive | 
CCCCC(CC)COS(=O)(=O)O (stereo not drawn) | inactive | 
CC(C)(c1ccccc1)c1ccc(Nc2ccc(C(C)(C)c3ccccc3)cc2)cc1 | inactive | 
CC(=O)OC(C)c1ccccc1 (stereo not drawn) | inactive | 
CCC[Si](OC)(OC)OC | inactive | 
Oc1ccc(-c2ccccc2)c(Cl)c1 |  | 12.2 µM (active)
C1CNCCN1 | inactive | 
CC(=O)c1ccccc1O | inactive | 
CCOC(=O)C1=NOC(c2ccccc2)(c2ccccc2)C1 | inactive | 

target: Estrogen receptor (Homo sapiens) + Estrogen receptor beta (Homo sapiens) (UniProt P03372+Q92731); assay: OT_ER_ERaERb_0480: Odyssey Thera (OT) 8-hour HEK293T Protein-Complementation Assay for Estrogen Receptor-alpha/-beta Heterodimer (AID 2283352)
Summary of the method: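 Fluorescence intensity readout from a protein-fragment complementation reporter in HEK293T; ER-alpha/ER-beta LBD heterodimer. Dosing 8 h. Gain-of-signal fit relative to DMSO negative control; laser scanning cytometry of whole-well cell population.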

Estrogen receptor (Homo sapiens) + Estrogen receptor beta (Homo sapiens), sequence (P03372 whole entry, looked up, the tested form may be a part): as above
Estrogen receptor (Homo sapiens) + Estrogen receptor beta (Homo sapiens), sequence (Q92731 whole entry, looked up, the tested form may be a part): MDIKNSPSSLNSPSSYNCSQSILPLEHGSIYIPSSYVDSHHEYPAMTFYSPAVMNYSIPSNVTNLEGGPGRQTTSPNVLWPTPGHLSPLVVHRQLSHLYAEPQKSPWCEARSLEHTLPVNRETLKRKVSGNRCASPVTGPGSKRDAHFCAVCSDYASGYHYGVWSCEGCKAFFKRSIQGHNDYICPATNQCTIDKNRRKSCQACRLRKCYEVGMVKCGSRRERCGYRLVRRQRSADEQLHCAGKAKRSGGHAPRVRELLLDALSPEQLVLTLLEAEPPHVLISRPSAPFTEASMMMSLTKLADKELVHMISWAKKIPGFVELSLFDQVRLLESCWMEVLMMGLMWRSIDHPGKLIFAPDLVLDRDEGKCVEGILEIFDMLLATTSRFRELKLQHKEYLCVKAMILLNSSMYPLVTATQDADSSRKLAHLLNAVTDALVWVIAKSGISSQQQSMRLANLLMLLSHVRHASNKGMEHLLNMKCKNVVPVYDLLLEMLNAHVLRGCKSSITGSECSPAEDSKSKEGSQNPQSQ

SMILES | outcome | AC50
CC1(C)[C@@H]2CC[C@@]1(C)C(=O)C2 | inactive | 
C=C[C@@]1(C)CC(=O)[C@]2(O)[C@@]3(C)[C@@H](O)CCC(C)(C)[C@@H]3[C@H](O)[C@H](OC(C)=O)[C@@]2(C)O1 | inactive | 
CCCCCCCCCCCCCC(=O)OC(C)C | inactive | 
CCCCNC(=S)NCCCC | inactive | 
CCCCCCCCCC(C)=O | inactive | 
Cc1ccc(C)c(OCCCC(C)(C)C(=O)O)c1 | inactive | 
CCCCCCCCC(CO)CCCCCC (stereo not drawn) | inactive | 
CC(=O)OC1CCCCC1C(C)(C)C (stereo not drawn) | inactive | 
O=C(O)c1ccc2c(c1)C(=O)OC2=O | inactive | 
CCCCOCCOC(=O)COc1ccc(Cl)cc1Cl | inactive | 
C=CCOC(=O)c1ccc(C(=O)OCC=C)c(C(=O)OCC=C)c1 | inactive | 
COc1ccc(C(=O)c2ccccc2)c(O)c1 |  | 31 µM (active)
CC(=O)OCc1ccccc1 | inactive | 
COc1cc(O)c(C(=O)c2ccccc2)cc1S(=O)(=O)O | inactive | 
Cc1c(C(=O)c2c[nH]n(C)c2=O)ccc(S(C)(=O)=O)c1C1=NOCC1 | inactive | 
N#Cc1ccc(C(c2ccc(C#N)cc2)n2cncn2)cc1 | inactive | 
CCCCC(CC)COS(=O)(=O)O (stereo not drawn) | inactive | 
CC(=O)OC(C)c1ccccc1 (stereo not drawn) | inactive | 
CCC[Si](OC)(OC)OC | inactive | 
Oc1ccc(-c2ccccc2)c(Cl)c1 |  | 12.2 µM (active)
C1CNCCN1 | inactive | 
CCOC(=O)C1=NOC(c2ccccc2)(c2ccccc2)C1 | inactive | 

target: Androgen Receptor/SRC-1 Co-activator, AR (gene 367) (UniProt P10275); assay: OT_AR_ARSRC1_0960: Odyssey Thera (OT) 16-hour HEK293T Protein-Complementation Assay for Androgen Receptor/SRC-1 Co-activator (AID 2283353);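 further: actives raise the signal above DMSO so potency reflects increased AR and SRC-1 complex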
Summary of the method: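 Sixteen-hour cell assay: Venus halves fused to AR and SRC-1 in HEK293T report binding. Images at 488/635 nm give an N/C ratio in the 488 nm channel over ≥400 cells, analysed as signal increase over DMSO.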

Androgen Receptor/SRC-1 Co-activator, AR (gene 367), sequence (P10275 whole entry, looked up, the tested form may be a part): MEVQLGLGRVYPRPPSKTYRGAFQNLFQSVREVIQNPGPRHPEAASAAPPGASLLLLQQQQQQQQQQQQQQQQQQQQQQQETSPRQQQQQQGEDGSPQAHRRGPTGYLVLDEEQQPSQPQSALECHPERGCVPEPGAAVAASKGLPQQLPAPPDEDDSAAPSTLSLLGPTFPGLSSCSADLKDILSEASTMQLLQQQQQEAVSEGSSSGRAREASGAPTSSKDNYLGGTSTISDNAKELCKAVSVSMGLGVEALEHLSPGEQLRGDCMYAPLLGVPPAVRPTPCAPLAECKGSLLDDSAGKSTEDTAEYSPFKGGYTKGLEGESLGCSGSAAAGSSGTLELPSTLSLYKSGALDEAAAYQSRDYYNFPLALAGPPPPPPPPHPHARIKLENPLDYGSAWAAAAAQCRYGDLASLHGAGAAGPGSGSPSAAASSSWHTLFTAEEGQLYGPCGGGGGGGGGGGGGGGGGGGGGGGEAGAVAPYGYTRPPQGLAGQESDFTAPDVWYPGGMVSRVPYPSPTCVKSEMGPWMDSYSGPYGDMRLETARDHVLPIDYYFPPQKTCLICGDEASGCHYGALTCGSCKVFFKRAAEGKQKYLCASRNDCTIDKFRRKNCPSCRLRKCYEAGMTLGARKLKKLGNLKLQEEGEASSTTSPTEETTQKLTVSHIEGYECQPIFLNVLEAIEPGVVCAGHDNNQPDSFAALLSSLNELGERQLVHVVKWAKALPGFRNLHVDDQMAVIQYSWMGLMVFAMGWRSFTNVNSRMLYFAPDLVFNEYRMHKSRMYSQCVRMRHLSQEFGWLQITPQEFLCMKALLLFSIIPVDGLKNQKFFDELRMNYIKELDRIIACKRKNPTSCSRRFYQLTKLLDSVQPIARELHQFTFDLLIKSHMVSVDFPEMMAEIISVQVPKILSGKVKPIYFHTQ

SMILES | outcome | AC50
CCCCCCCCCCCCCC(=O)OC(C)C | inactive | 
CCCCCCCCCC(C)=O | inactive | 
Cc1ccc(C)c(OCCCC(C)(C)C(=O)O)c1 | inactive | 
CC(=O)OC1CCCCC1C(C)(C)C (stereo not drawn) | inactive | 
O=C(O)c1ccc2c(c1)C(=O)OC2=O | inactive | 
COc1ccc(C(=O)c2ccccc2)c(O)c1 | inactive | 
CC(=O)OCc1ccccc1 | inactive | 
COc1cc(O)c(C(=O)c2ccccc2)cc1S(=O)(=O)O | inactive | 
Cc1c(C(=O)c2c[nH]n(C)c2=O)ccc(S(C)(=O)=O)c1C1=NOCC1 | inactive | 
N#Cc1ccc(C(c2ccc(C#N)cc2)n2cncn2)cc1 | inactive | 
CCC[Si](OC)(OC)OC | inactive | 
Oc1ccc(-c2ccccc2)c(Cl)c1 |  | 40 µM (active)

target: Androgen Receptor/SRC-1 Co-activator, AR (gene 367) (UniProt P10275); assay: OT_AR_ARSRC1_0480: Odyssey Thera (OT) 8-hour HEK293T Protein-Complementation Assay for Androgen Receptor/SRC-1 Co-activator (AID 2283354);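 further: hits raise the complementation signal above DMSO so AC50 marks enhancers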
Summary of the method: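 After 8 h dosing, stably expressing HEK293T cells with split-Venus AR/SRC-1 fusions were imaged (488, 635nm). The 488nm N/C ratio per image gave the endpoint, analysed in the positive direction against DMSO.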

SMILES | outcome | AC50
CCCCCCCCCCCCCC(=O)OC(C)C | inactive | 
CCCCCCCCCC(C)=O | inactive | 
Cc1ccc(C)c(OCCCC(C)(C)C(=O)O)c1 | inactive | 
CC(=O)OC1CCCCC1C(C)(C)C (stereo not drawn) | inactive | 
COc1ccc(C(=O)c2ccccc2)c(O)c1 | inactive | 
CC(=O)OCc1ccccc1 | inactive | 
COc1cc(O)c(C(=O)c2ccccc2)cc1S(=O)(=O)O | inactive | 
N#Cc1ccc(C(c2ccc(C#N)cc2)n2cncn2)cc1 | inactive | 
CCC[Si](OC)(OC)OC | inactive | 
Oc1ccc(-c2ccccc2)c(Cl)c1 |  | 31.5 µM (active)
